“And” between values parts separate entries of the source, which are not always exact repeats. Equal entries are not always repeated. Results filed as inconclusive are left out. Some compounds were tested as several samples or in several runs, with calls that do not always agree. The source made the active and inactive calls. The call rests on the fitted dose curve; in most records, active means well fitted cell-killing curve with a large enough effect; inconclusive means small, poorly fitted or top-dose-only effect, or effect the other way; inactive means no such curve, though single readings can be large or run the other way.
Experiment: Viability qHTS for spleen associated tyrosine kinase inhibitor (SYKi) naive MV4-11 cells (AID 1963823); further: nearly all actives have a fitted effect of over 40% in size
Conditions: MV4-11 AML viability, CellTiter-Glo luminescence, 72 h; series mostly up to 45 µM
In short: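 qHTS, SYK inhibitor-naive MV4-11; 500 cells/well; 72 hr compound exposure, 37 C; CellTiter-Glo added, 10 min RT; luminescence read.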
With `O=C1Nc2nc(-c3c(O)cccc3OCC3CC3)cc([C@@H]3CCCNC3)c2CO1` the Potency was 2.91 µM (active).
With `CO[C@@H]1[C@@H](OC)[C@H](C)[C@@](O)(CC(=O)O)O[C@H]1[C@H](C)[C@H]1O[C@@]2(CC[C@@](C)([C@H]3CC[C@@](C)([C@@H]4O[C@@H]([C@H]5O[C@](C)(O)[C@H](C)C[C@@H]5C)C[C@@H]4OC4C[C@H](OC)[C@@H](OC)[C@H](C)O4)O3)O2)C[C@H](O)[C@H]1C` (stereo not given in full) the Potency was 0.376 µM (active).
In the case of `COc1cc(C(=O)O)ccc1NC(=O)[C@@H]1N[C@@H](CC(C)(C)C)[C@](C#N)(c2ccc(Cl)cc2F)[C@H]1c1cccc(Cl)c1F`, the Potency is reported as 6.61 µM (active).
With `OCc1ccccc1O[C@@H]1O[C@H](CO)[C@@H](O)[C@H](O)[C@H]1O` the Potency was “inactive”.
For `C[C@@H](O[C@H]1OCCN(Cc2n[nH]c(=O)[nH]2)[C@@H]1c1ccc(F)cc1)c1cc(C(F)(F)F)cc(C(F)(F)F)c1`, the Potency was 16.6 µM (active).
In the case of `c1cc(-c2cnn3cc(-c4ccc(N5CCNCC5)cc4)cnc23)c2cccnc2c1`, the Potency is reported as 0.662 µM (active).
With `CCC[C@H](N[C@H]1CCc2cc(F)cc(F)c2C1)C(=O)Nc1cn(C(C)(C)CNCC(C)(C)C)cn1` the Potency was 8.33 µM (active).
With `Cn1ncc(Cl)c1-c1cc(C(=O)N[C@H](CN)Cc2ccc(F)c(F)c2)sc1Cl` the Potency was 9.2 µM (active) and 5.9 µM (active).
With `COc1ccccc1C(=O)Nc1cc2c(cc1N1CCCCC1)n(C)c(=O)n2C` the Potency was 14.8 µM (active).
In the case of `COc1cc(C(=S)N2CCOCC2)cc(OC)c1OC`, the Potency is reported as “inactive”.
For `CO/N=C(\C(=O)O)c1csc(NC(=O)CCl)n1`, the Potency was “inactive”.
With `CC(C)C[C@@H](N)C(=O)O` the Potency was “inactive”.
In the case of `C1=C/COCc2cc(ccc2OCCN2CCCC2)Nc2nccc(n2)-c2cccc(c2)COC/1`, the Potency is reported as “inactive and 118 nM (active)”.
For `CCCCOCCOC(=O)c1cccnc1`, the Potency was “inactive”.
In the case of `COc1ccc(CCN2CCC(Nc3nc4ccccc4n3Cc3ccc(F)cc3)CC2)cc1`, the Potency is reported as 4.22 µM (active).
With `CN(C)C/C=C/C(=O)Nc1cc2c(Nc3ccc(F)c(Cl)c3)ncnc2cc1O[C@H]1CCOC1` the Potency was 1.48 µM (active).
With `CC1=C(/C=C/C(C)=C/C=C/C(C)=C/C(=O)O)C(C)(C)CCC1` the Potency was 668 nM (active) and 132 nM (active).
With `C=CC(=O)N1CCC[C@@H](n2nc(-c3ccc(Oc4ccccc4)cc3)c3c(N)ncnc32)C1` the Potency was 1.64 µM (active) and 662 nM (active).
In the case of `CC[C@@H]1[C@H](F)C(=O)N[C@@H]1COc1nccc2cc(C(N)=O)c(OC)cc12`, the Potency is reported as 11.8 µM (active).
With `CN(C)C/C=C/C(=O)Nc1cccc(C(=O)Nc2cccc(Nc3ncc(Cl)c(-c4c[nH]c5ccccc45)n3)c2)c1` the Potency was “inactive”.
In the case of `C=CC(=O)Nc1cccc(Nc2nc(Nc3ccc(OCCOC)cc3)ncc2F)c1`, the Potency is reported as 0.468 µM (active).
With `COc1ccc(Cc2cnc(N)nc2N)cc1OC` the Potency was “inactive”.
For `CCCCCCCCCCCCCCCC[N+](C)(C)CC`, the Potency was 0.299 µM (active).
In the case of `OC1(c2ccc(Cl)c(C(F)(F)F)c2)CCN(CCCC(c2ccc(F)cc2)c2ccc(F)cc2)CC1`, the Potency is reported as 2.66 µM (active) and 3.66 µM (active).
With `C[C@]12CCCN1CC1=NNC(=O)c3cc(F)cc4[nH]c2c1c34` the Potency was 2.63 µM (active).
For `CCNC(=O)NCc1cccc(Cl)c1`, the Potency was “inactive”.
For `C=C1[C@H](OC(=O)/C=C(\C)CC)C[C@@H](C(C)C)[C@@H]2[C@H]([C@@H](C)OC(C)=O)C(=O)C[C@@H]12`, the Potency was 14.8 µM (active).
With `COC(=O)c1cc(Cl)c(NC(C)=O)cc1OC` the Potency was “inactive”.
For `COc1cc(OC)c(/C=C/S(=O)(=O)Cc2ccc(OC)c(NCC(=O)O)c2)c(OC)c1`, the Potency was 92 nM (active) and 105 nM (active).
In the case of `O=C(CCc1ccc(O)cc1)c1c(O)cc(O)cc1O[C@@H]1O[C@H](CO)[C@@H](O)[C@H](O)[C@H]1O`, the Potency is reported as “inactive”.
In the case of `c1ccc2sc(SN3CCOCC3)nc2c1`, the Potency is reported as “inactive”.
For `Cc1c(N(C)C)c(=O)n(-c2ccccc2)n1C`, the Potency was “inactive”.
With `CCCCCN(CCCOC)C(=O)C(CCC(=O)O)NC(=O)c1ccc(Cl)c(Cl)c1` (stereo not given) the Potency was “inactive”.
With `CCNCCc1ccc(CN(CC)c2cc(OC)ccc2[C@@H]2CCc3cc(O)ccc3C2)cc1` the Potency was 2.35 µM (active).
For `Cc1ccc([N+](=O)[O-])cc1S(=O)(=O)N(C)/N=C/c1cnc2ccc(Br)cn12`, the Potency was 16.4 nM (active) and 26.3 nM (active).
In the case of `N=C(N)c1ccc2nc(-c3cc(CC(=O)N[C@@H](CC(=O)O)C(=O)O)cc(-c4cc(S(N)(=O)=O)ccc4O)c3O)[nH]c2c1`, the Potency is reported as “inactive”.
With `C#CC[C@H](c1nc2cc(Cl)ccc2c(=O)n1Nc1ccccc1)N(CCCN)C(=O)c1cccc(Cl)c1F` the Potency was 0.164 µM (active).
For `CC(=O)c1ccc(O)c(C(N)=O)c1`, the Potency was “inactive”.
With `CC(C)Cc1ccc([C@@H](C)C(=O)NS(C)(=O)=O)cc1` the Potency was “inactive”.
For `COC1=C(OC)C(=O)C(C/C=C(\C)CC/C=C(\C)CC/C=C(\C)CC/C=C(/C)CC/C=C(\C)CC/C=C(\C)CC/C=C(\C)CC/C=C(\C)CC/C=C(\C)CCC=C(C)C)=C(C)C1=O`, the Potency was “inactive”.

From PubChem BioAssay (NCATS)
Potency means the concentration at half of the fitted maximal effect.
